# Assay results taken from PubChem BioAssay AID1159580 (chemical genetic matrix, 2015).
# Several values for one entry are separate records, joined by “and”; a condition that tells them apart may be missing. Equal entries are not always repeated. Hit rate of the full screen: of about 5,500 compounds, about 2,000 (36%) were called active. Not shown: some 18% with an inconclusive outcome. No stated cut-off is given here; in the data, active means normalized growth mostly below about 0.91 (no sharp cut-off); inconclusive means no clear call, values can overlap the other calls; inactive means mostly above about 0.92. The list shows a part of the results.
# Assay: chemical genetic growth profiling, strain panel (AID 1159580);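 further: tested at 20 µM; growth read once vehicle control cultures reached saturation at 30 °C; 1 = growth at the plate median or of vehicle wells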
# Details: S. cerevisiae deletion strains, growth OD
structure (smiles),measurement,setting,value
CC(C)=CCc1c(O)cc2occ(-c3ccc4c(c3)OCO4)c(=O)c2c1O,normalized growth,"locus YAL013W, strain DEP1, stronger effect = lower value",1.01 (inactive)
same,normalized growth,"locus YAL021C, strain ccr4, stronger effect = lower value",1.05 (inactive)
same,normalized growth,"locus YAL026C, strain drs2, stronger effect = lower value",0.865 (active)
same,normalized growth,"locus YAL030W, strain snc1, stronger effect = lower value",0.996 (inactive)
same,normalized growth,"locus YBL061C, strain skt5, stronger effect = lower value",0.864 (active)
same,normalized growth,"locus YBR009C, strain hhf1, stronger effect = lower value",0.819 (active)
same,normalized growth,"locus YBR021W, strain FUR4, stronger effect = lower value",0.991 (inactive)
same,normalized growth,"locus YBR023C, strain chs3, stronger effect = lower value",0.855 (active)
same,normalized growth,"locus YBR171W, strain sec66, stronger effect = lower value",0.981 (inactive)
same,normalized growth,"locus YBR229C, strain ROT2, stronger effect = lower value",1.02 (inactive)
same,normalized growth,"locus YBR231C, strain swc5, stronger effect = lower value",0.929 (inactive)
same,normalized growth,"locus YBR279W, strain paf1, stronger effect = lower value",0.993 (inactive)
same,normalized growth,"locus YCL011C, strain gbp2, stronger effect = lower value",0.909 (inactive)
same,normalized growth,"locus YCL016C, strain dcc1, stronger effect = lower value",0.872 (active)
same,normalized growth,"locus YCL029C, strain bik1, stronger effect = lower value",1.03 (inactive)
same,normalized growth,"locus YCL061C, strain MRC1, stronger effect = lower value",0.909 (active)
same,normalized growth,"locus YCL069W, strain vba3, stronger effect = lower value",0.888 (active)
same,normalized growth,"locus YCR088W, strain abp1, stronger effect = lower value",0.998 (inactive)
same,normalized growth,"locus YDL005C, strain med2, stronger effect = lower value",0.993 (inactive)
same,normalized growth,"locus YDL035C, strain GPR1, stronger effect = lower value",1.01 (inactive)
same,normalized growth,"locus YDL040C, strain nat1, stronger effect = lower value",1 (inactive)
same,normalized growth,"locus YDL074C, strain BRE1, stronger effect = lower value",1.03 (inactive)
same,normalized growth,"locus YDL101C, strain DUN1, stronger effect = lower value",1.01 (inactive)
same,normalized growth,"locus YDL134C, strain PPH21, stronger effect = lower value",1.01 (inactive)
same,normalized growth,"locus YDL185W, strain tfp1, stronger effect = lower value",1.03 (inactive)
same,normalized growth,"locus YDL192W, strain arf1, stronger effect = lower value",1.03 (inactive)
same,normalized growth,"locus YDR001C, strain nth1, stronger effect = lower value",1.01 (inactive)
same,normalized growth,"locus YDR069C, strain doa4, stronger effect = lower value",0.957 (inactive)
same,normalized growth,"locus YDR101C, strain arx1, stronger effect = lower value",1.01 (inactive)
same,normalized growth,"locus YDR137W, strain rgp1, stronger effect = lower value",0.897 (inactive)
same,normalized growth,"locus YDR150W, strain NUM1, stronger effect = lower value",1 (inactive)
same,normalized growth,"locus YDR159W, strain sac3, stronger effect = lower value",0.888 (inactive)
same,normalized growth,"locus YDR162C, strain NBP2, stronger effect = lower value",1.01 (inactive)
same,normalized growth,"locus YDR195W, strain ref2",0.937 (inactive)
same,normalized growth,"locus YDR297W, strain sur2, stronger effect = lower value",0.911 (active)
same,normalized growth,"locus YDR318W, strain mcm21, stronger effect = lower value",1.02 (inactive)
same,normalized growth,"locus YDR334W, strain swr1, stronger effect = lower value",0.967 (inactive)
same,normalized growth,"locus YDR335W, strain msn5, stronger effect = lower value",0.917 (active)
same,normalized growth,"locus YDR388W, stronger effect = lower value",1.02 (inactive)
same,normalized growth,"locus YDR392W, strain spt3, stronger effect = lower value",0.67 (active)
same,normalized growth,"locus YDR502C, strain sam2, stronger effect = lower value",1.01 (inactive)
same,normalized growth,"locus YEL003W, strain gim4, stronger effect = lower value",0.932 (inactive)
same,normalized growth,"locus YEL037C, strain rad23, stronger effect = lower value",0.994 (inactive)
same,normalized growth,"locus YEL061C, strain CIN8 (second series), stronger effect = lower value",0.997 (inactive)
same,normalized growth,"locus YEL061C, strain CIN8, stronger effect = lower value",1.01 (inactive)
same,normalized growth,"locus YER015W, strain faa2, stronger effect = lower value",0.876 (active)
same,normalized growth,"locus YER016W, strain bim1, stronger effect = lower value",0.997 (inactive)
same,normalized growth,"locus YER110C, stronger effect = lower value",1.05 (inactive)
same,normalized growth,"locus YER111C, strain swi4, stronger effect = lower value",1.02 (inactive)
same,normalized growth,"locus YER155C, strain BEM2 (second series), stronger effect = lower value",0.911 (inactive)
same,normalized growth,"locus YER155C, strain BEM2, stronger effect = lower value",1.01 (inactive)
same,normalized growth,"locus YER167W, strain BCK2, stronger effect = lower value",1.02 (inactive)
same,normalized growth,"locus YFR010W, strain ubp6, stronger effect = lower value",0.92 (inactive)
same,normalized growth,"locus YGL078C, strain dbp3, stronger effect = lower value",1.03 (inactive)
same,normalized growth,"locus YGL086W, strain mad1, stronger effect = lower value",1.05 (inactive)
same,normalized growth,"locus YGL167C, strain pmr1, stronger effect = lower value",1 (inactive)
same,normalized growth,"locus YGL173C, strain kem1, stronger effect = lower value",0.921 (inactive)
same,normalized growth,"locus YGL227W, strain vid30, stronger effect = lower value",0.972 (inactive)
same,normalized growth,"locus YGL240W, strain doc1, stronger effect = lower value",0.944 (inactive)
same,normalized growth,"locus YGL248W, strain PDE1, stronger effect = lower value",1.02 (inactive)
same,normalized growth,"locus YGL253W, strain hxk2, stronger effect = lower value",0.814 (active)
same,normalized growth,"locus YGR078C, strain PAC10, stronger effect = lower value",0.997 (inactive)
same,normalized growth,"locus YGR135W, strain pre9, stronger effect = lower value",0.993 (inactive)
same,normalized growth,"locus YGR229C, strain SMI1, stronger effect = lower value",0.983 (inactive)
same,normalized growth,"locus YGR252W, strain gcn5, stronger effect = lower value",1.03 (inactive)
same,normalized growth,"locus YHR013C, strain ard1, stronger effect = lower value",1.17 [resistant] (active)
same,normalized growth,"locus YHR027C, strain rpn1, stronger effect = lower value",0.805 (active)
same,normalized growth,"locus YHR030C, strain SLT2, stronger effect = lower value",1.01 (inactive) and 0.843 (active)
same,normalized growth,"locus YHR079C, strain IRE1 (second series), stronger effect = lower value",1.03 (inactive)
same,normalized growth,"locus YHR079C, strain IRE1, stronger effect = lower value",0.8 (active)
same,normalized growth,"locus YHR094C, strain hxt1, stronger effect = lower value",1.03 (inactive)
same,normalized growth,"locus YHR129C, strain ARP1, stronger effect = lower value",1.01 (inactive)
same,normalized growth,"locus YHR142W, strain chs7, stronger effect = lower value",0.74 (active)
same,normalized growth,"locus YHR200W, strain rpn10, stronger effect = lower value",1.02 (inactive)
same,normalized growth,"locus YIL066C, strain RNR3, stronger effect = lower value",1.01 (inactive)
same,normalized growth,"locus YIL073C, strain SPO22, stronger effect = lower value",1.05 (inactive)
same,normalized growth,"locus YIL125W, strain kgd1, stronger effect = lower value",1.03 (inactive)
same,normalized growth,"locus YIR030C, strain dcg1, stronger effect = lower value",1.02 (inactive)
same,normalized growth,"locus YJL092W, strain hpr5, stronger effect = lower value",0.962 (inactive)
same,normalized growth,"locus YJL095W, strain BCK1 (second series), stronger effect = lower value",0.946 (inactive)
same,normalized growth,"locus YJL095W, strain BCK1, stronger effect = lower value",0.984 (inactive) and 0.838 (active)
same,normalized growth,"locus YJL115W, strain asf1, stronger effect = lower value",1.01 (inactive)
same,normalized growth,"locus YJL129C, strain trk1, stronger effect = lower value",0.923 (inactive)
same,normalized growth,"locus YJL134W, strain LCB3, stronger effect = lower value",1.01 (inactive)
same,normalized growth,"locus YJL154C, strain vps35, stronger effect = lower value",1 (inactive)
same,normalized growth,"locus YJL164C, strain tpk1, stronger effect = lower value",0.943 (inactive)
same,normalized growth,"locus YJL166W, strain qcr8, stronger effect = lower value",0.862 (active)
same,normalized growth,"locus YJL168C, strain set2, stronger effect = lower value",1.02 (inactive)
same,normalized growth,"locus YJL187C, strain SWE1 (second series), stronger effect = lower value",1.01 (inactive)
same,normalized growth,"locus YJL187C, strain SWE1, stronger effect = lower value",1 (inactive)
same,normalized growth,"locus YJR043C, strain POL32, stronger effect = lower value",0.994 (inactive)
